{"source": "ChEMBL document CHEMBL3988442", "about": "“University of Dundee, Small-Polar-MMV Screening Library” (2021)"}
{"target": "T1, Aspartate--tRNA(Asp/Asn) ligase (Mycobacterium tuberculosis (strain ATCC 25618 / H37Rv)) (UniProt P9WFW3)", "T1 sequence (whole entry)": "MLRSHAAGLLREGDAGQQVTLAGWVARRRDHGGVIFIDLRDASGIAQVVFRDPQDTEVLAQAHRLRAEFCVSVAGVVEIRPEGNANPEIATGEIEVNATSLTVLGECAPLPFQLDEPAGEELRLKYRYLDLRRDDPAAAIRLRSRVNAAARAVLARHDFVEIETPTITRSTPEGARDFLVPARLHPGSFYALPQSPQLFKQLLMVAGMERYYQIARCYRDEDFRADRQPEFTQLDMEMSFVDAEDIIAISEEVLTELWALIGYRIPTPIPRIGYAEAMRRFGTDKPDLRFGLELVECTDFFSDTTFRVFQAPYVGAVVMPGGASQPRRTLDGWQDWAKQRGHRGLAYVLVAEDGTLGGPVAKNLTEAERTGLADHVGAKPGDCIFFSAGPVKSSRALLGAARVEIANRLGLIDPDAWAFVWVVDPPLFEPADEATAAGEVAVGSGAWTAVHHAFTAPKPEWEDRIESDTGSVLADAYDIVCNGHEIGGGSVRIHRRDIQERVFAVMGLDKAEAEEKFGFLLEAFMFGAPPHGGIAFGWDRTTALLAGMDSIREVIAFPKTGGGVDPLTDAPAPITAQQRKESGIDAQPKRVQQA", "assay": "Assay for Asp RNA synthetase-1 from Mycobacterium tuberculosis", "assay_type": "functional", "parameters": "scale not given: in the data most compounds retested in dose-response had high values", "details": "30 µM", "units": {"Percent Effect": "%"}}
{"smiles": "CN(C(=O)Cc1ccc2c(c1)OCCO2)C1CCCC1", "Percent Effect": -2.52}
{"smiles": "COCCN1CCC2(CCN(Cc3nccs3)CC2)C1=O", "Percent Effect": 3.12}
{"smiles": "COc1ccccc1-c1noc(CN2CCCC2Cn2cccn2)n1", "note": "(stereo not given)", "Percent Effect": -7.54}
{"smiles": "Cc1nn(C)c(Cl)c1CNCc1ccc(OCC(N)=O)cc1", "Percent Effect": -2.25}
{"smiles": "COc1ncccc1C(=O)N1CCN(C(=O)Cc2ccccn2)CC1", "Percent Effect": 4.26}
{"smiles": "CCC1c2ccsc2CCN1C(=O)NCCNc1ncccn1", "note": "(stereo not given)", "Percent Effect": -3.52}
{"smiles": "CNC(=O)C1(c2cnccn2)CCCN1C(=O)c1ccn(C)n1", "note": "(stereo not given)", "Percent Effect": -7.79}
{"smiles": "COCCO[C@H]1CCN(C(=O)C2CCOCC2)[C@H]1Cc1ccncc1", "Percent Effect": 4.84}
{"smiles": "CC(C)COCc1cncc2c1CCN(Cc1cnn(C)c1)C2", "Percent Effect": -0.981}
{"smiles": "CNC(=O)c1cc2c(nc1NCC1CC1)CCN(c1ccncn1)CC2", "Percent Effect": -4.09}
{"smiles": "CCc1c(C)nc2n(c1=O)CC(C(=O)Nc1ccccc1F)CS2", "note": "(stereo not given)", "Percent Effect": -3.83}
{"smiles": "Cc1ccccc1Cc1cnc(NC(=O)C2CNC(=O)N2)s1", "note": "(stereo not given)", "Percent Effect": 6.1}
{"smiles": "Cc1cnn(CC2CCCN2CC(=O)N(C)Cc2ccc(C)o2)c1", "note": "(stereo not given)", "Percent Effect": 0.457}
{"smiles": "Cc1cccc(CN2C[C@@H]3COC[C@]3(COc3ccc(C#N)cn3)C2)n1", "Percent Effect": -4.33}
{"smiles": "Cc1nc(NC(=O)CN2CCc3c(nc(C(C)C)n3C)C2)sc1C", "Percent Effect": -4.32}
{"smiles": "CCOC(=O)[C@]12CCCN(Cc3nccs3)C[C@H]1CN(CCN(C)C)C2", "Percent Effect": 6.19}
{"smiles": "CC(=O)N1CCC(C(=O)c2cc(C)cnc2N)CC1", "Percent Effect": 0.75}
{"smiles": "COCCN1CCC(NCc2cccc(F)c2)C1", "note": "(stereo not given)", "Percent Effect": -3.37}
{"smiles": "CN1CCN(c2ncnc3c2c(C(=O)NC2CC2)c2ccccn23)CC1", "Percent Effect": 5.32}
{"smiles": "COc1ccc(C2CC(=O)Nc3c2cnn3C)cc1", "note": "(stereo not given)", "Percent Effect": -0.607}
{"smiles": "CC(C)Nc1ncnc2c1CCN(C(=O)Cc1ccccn1)CC2", "Percent Effect": 3.17}
{"smiles": "Cc1nc(C)n(C2CCCN(C(=O)c3ccc4c(c3)COC4)C2)n1", "note": "(stereo not given)", "Percent Effect": 0.699}
{"smiles": "Cn1nc(C#N)c2c1CN(C(=O)c1cccnc1)CCC2", "Percent Effect": 7.3}
{"smiles": "COCCN(Cc1ccoc1)C(=O)c1c(F)cccc1Cl", "Percent Effect": -3.31}
{"smiles": "Cc1ccnc(OCC(=O)N2CCC(C(N)=O)CC2)n1", "Percent Effect": -6.44}
{"smiles": "CC(=O)Nc1nc(C(=O)N2CCCC2c2ccccc2C)cs1", "note": "(stereo not given)", "Percent Effect": -0.698}
{"smiles": "COCC(=O)NC1CC2(CCN(Cc3ccco3)CC2)c2ccccc21", "note": "(stereo not given)", "Percent Effect": 5.52}
{"smiles": "CC(Cn1ccnc1)NC(=O)N1CCN(Cc2cccnc2)CC1", "note": "(stereo not given)", "Percent Effect": 0.189}
{"smiles": "Cc1csc2c(=O)n3c(nc12)CCN(C(=O)c1cccnc1)CC3", "Percent Effect": -0.521}
{"smiles": "Cc1cnn(CC2CCCCN2Cc2nnc(-c3ccco3)o2)c1", "note": "(stereo not given)", "Percent Effect": 11.6}
{"smiles": "Cn1cc(CN2CCC3(CCCN(Cc4ccccn4)C3)CC2)cn1", "Percent Effect": -0.638}
{"smiles": "CCOCCCn1c(NC(=O)c2ccc(C)nc2)nc2ccccc21", "Percent Effect": -3.79}
{"smiles": "O=C(CS(=O)(=O)c1ccccc1Cl)NC1CCCCNC1=O", "note": "(stereo not given)", "Percent Effect": -8.65}
{"smiles": "COc1cc(CCC(=O)NC2CC2)ccc1OCC(F)(F)F", "Percent Effect": 1.01}
{"smiles": "COc1ccc2c(c1)OCC(CNC(=O)c1ccncc1)C2", "note": "(stereo not given)", "Percent Effect": -2.83}
{"smiles": "Cn1nnc2c1CCN(CC1CC1)C2COCc1ccccc1", "note": "(stereo not given)", "Percent Effect": 1.84}
{"smiles": "CC(C)(C)SCCCC(=O)N1CCC(Nc2cccnn2)CC1", "Percent Effect": -1.23}
{"smiles": "CCOc1cc(CN(C)CCOC)ccc1OC(F)F", "Percent Effect": -3.33}
{"smiles": "Clc1ccccc1CN1CCc2nc(C3CCCCN3)ncc2C1", "note": "(stereo not given)", "Percent Effect": 1.4}
{"smiles": "Cn1cc(CNCCOc2ccc(F)c(F)c2)c(-c2cccnc2)n1", "Percent Effect": 7.32}
